Results from PubChem BioAssay AID1159580 (chemical genetic matrix, 2015).
Several values for one entry are separate records, joined by “and”; a condition that tells them apart may be missing. Equal entries are not always repeated. In all, about 5,500 compounds went through this assay and about 2,000 (36%) were called active. Not shown: some 18% with an inconclusive outcome. Cut-off read from the data, not from the text of the source: active = normalized growth mostly below about 0.91 (no sharp cut-off); inconclusive = no clear call, values can overlap the other calls; inactive = mostly above about 0.92. Some of the results follow.

Test: chemical genetic growth profiling, strain panel (AID 1159580);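 note: tested at 20 µM; growth read once vehicle control cultures reached saturation at 30 °C; 1 = growth at the plate median or of vehicle wells; lower values mean less growth of the strain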
Conditions: S. cerevisiae deletion strains, growth OD

Measured: normalized growth

NCc1ccc(S(N)(=O)=O)cc1
inactive: locus YAL021C, strain ccr4, hits give low values 1.01 | locus YAL026C, strain drs2, hits give low values 0.992 | locus YAL030W, strain snc1, hits give low values 1.01 | locus YBL061C, strain skt5, hits give low values 1.01 | locus YBR009C, strain hhf1, hits give low values 0.972 | locus YBR021W, strain FUR4, hits give low values 1.01 | locus YBR023C, strain chs3, hits give low values 1.02 | locus YBR171W, strain sec66, hits give low values 1 | locus YBR229C, strain ROT2, hits give low values 0.986 | locus YBR231C, strain swc5, hits give low values 1.02 | locus YBR279W, strain paf1, hits give low values 1 | locus YCL011C, strain gbp2, hits give low values 1.01 | locus YCL016C, strain dcc1, hits give low values 1.03 | locus YCL029C, strain bik1, hits give low values 0.993 | locus YCL061C, strain MRC1, hits give low values 1.02 | locus YCL069W, strain vba3, hits give low values 0.994 | locus YCR088W, strain abp1, hits give low values 1.01 | locus YDL005C, strain med2, hits give low values 1.02 | locus YDL035C, strain GPR1, hits give low values 1.01 | locus YDL040C, strain nat1, hits give low values 1 | locus YDL074C, strain BRE1, hits give low values 1.01 | locus YDL101C, strain DUN1, hits give low values 0.987 | locus YDL134C, strain PPH21, hits give low values 0.994 | locus YDL185W, strain tfp1, hits give low values 0.977 | locus YDL192W, strain arf1, hits give low values 0.979 | locus YDR001C, strain nth1, hits give low values 0.998 | locus YDR069C, strain doa4, hits give low values 1.01 | locus YDR101C, strain arx1, hits give low values 1.02 | locus YDR137W, strain rgp1, hits give low values 1.03 | locus YDR150W, strain NUM1, hits give low values 1.01 | locus YDR159W, strain sac3, hits give low values 0.983 | locus YDR162C, strain NBP2, hits give low values 1.01 | locus YDR195W, strain ref2 0.989 | locus YDR297W, strain sur2, hits give low values 1.01 | locus YDR318W, strain mcm21, hits give low values 0.99 | locus YDR334W, strain swr1, hits give low values 1 | locus YDR335W, strain msn5, hits give low values 1.01 | locus YDR388W, hits give low values 0.993 | locus YDR392W, strain spt3, hits give low values 0.969 | locus YDR502C, strain sam2, hits give low values 0.99 | locus YEL003W, strain gim4, hits give low values 0.982 | locus YEL037C, strain rad23, hits give low values 0.992 | locus YEL061C, strain CIN8 (second series), hits give low values 1 | locus YEL061C, strain CIN8, hits give low values 1.01 | locus YER015W, strain faa2, hits give low values 0.99 | locus YER016W, strain bim1, hits give low values 1.02 | locus YER110C, hits give low values 0.983 | locus YER111C, strain swi4, hits give low values 0.998 | locus YER155C, strain BEM2 (second series), hits give low values 1.01 | locus YER155C, strain BEM2, hits give low values 0.984 | locus YER167W, strain BCK2, hits give low values 1.02 | locus YFR010W, strain ubp6, hits give low values 0.995 | locus YGL078C, strain dbp3, hits give low values 0.98 | locus YGL086W, strain mad1, hits give low values 0.995 | locus YGL167C, strain pmr1, hits give low values 0.997 | locus YGL173C, strain kem1, hits give low values 1.02 | locus YGL227W, strain vid30, hits give low values 1.01 | locus YGL240W, strain doc1, hits give low values 1.04 | locus YGL248W, strain PDE1, hits give low values 0.984 | locus YGL253W, strain hxk2, hits give low values 1.01 | locus YGR135W, strain pre9, hits give low values 0.961 | locus YGR252W, strain gcn5, hits give low values 0.928 | locus YHR013C, strain ard1, hits give low values 1.04 | locus YHR027C, strain rpn1, hits give low values 1.02 | locus YHR030C, strain SLT2, hits give low values 1.01 | locus YHR079C, strain IRE1 (second series), hits give low values 0.991 | locus YHR079C, strain IRE1, hits give low values 1.04 | locus YHR094C, strain hxt1, hits give low values 0.996 | locus YHR129C, strain ARP1, hits give low values 0.986 | locus YHR142W, strain chs7, hits give low values 1.01 | locus YHR200W, strain rpn10, hits give low values 0.984 | locus YIL066C, strain RNR3, hits give low values 0.989 | locus YIL073C, strain SPO22, hits give low values 1.01 | locus YIL125W, strain kgd1, hits give low values 0.983 | locus YIR030C, strain dcg1, hits give low values 0.991 | locus YJL092W, strain hpr5, hits give low values 1.01 | locus YJL095W, strain BCK1 (second series), hits give low values 1.01 | locus YJL095W, strain BCK1, hits give low values 0.988 and 1.01 | locus YJL115W, strain asf1, hits give low values 1 | locus YJL129C, strain trk1, hits give low values 1.05 | locus YJL134W, strain LCB3, hits give low values 1 | locus YJL154C, strain vps35, hits give low values 1 | locus YJL164C, strain tpk1, hits give low values 0.98 | locus YJL166W, strain qcr8, hits give low values 1.04 | locus YJL168C, strain set2, hits give low values 0.991 | locus YJL187C, strain SWE1 (second series), hits give low values 0.981 | locus YJL187C, strain SWE1, hits give low values 1.01 | locus YJR043C, strain POL32, hits give low values 1.01 | locus YJR066W, strain TOR1, hits give low values 0.957 | locus YJR075W, strain HOC1, hits give low values 0.995
